In PubChem BioAssay AID1159580 (chemical genetic matrix, 2015):
Hit rate of the full screen: of about 5,500 compounds, about 2,000 (36%) were called active. Not shown: some 18% with an inconclusive outcome. Cut-off read from the data, not from the text of the source: active = normalized growth mostly below about 0.91 (no sharp cut-off); inconclusive = no clear call, values can overlap the other calls; inactive = mostly above about 0.92. This is one part of the list.

Experiment: chemical genetic growth profiling, strain panel (AID 1159580);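 note: tested at 20 µM; growth read once vehicle control cultures reached saturation at 30 °C; 1 = growth at the plate median or of vehicle wells; lower values mean less growth of the strain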
Conditions: growth OD
[1] = S. cerevisiae deletion strains, locus YAL013W, strain DEP1, active compounds read low
[2] = S. cerevisiae deletion strains, locus YBR229C, strain ROT2, active compounds read low
[3] = S. cerevisiae deletion strains, locus YDL101C, strain DUN1, active compounds read low
[4] = S. cerevisiae deletion strains, locus YDL134C, strain PPH21, active compounds read low
[5] = S. cerevisiae deletion strains, locus YDR150W, strain NUM1, active compounds read low
[6] = S. cerevisiae deletion strains, locus YEL061C, strain CIN8, active compounds read low
[7] = S. cerevisiae deletion strains, locus YGR078C, strain PAC10, active compounds read low
[8] = S. cerevisiae deletion strains, locus YGR229C, strain SMI1, active compounds read low
[9] = S. cerevisiae deletion strains, locus YHR030C, strain SLT2, active compounds read low
[10] = S. cerevisiae deletion strains, locus YHR087W, strain rtc3, active compounds read low
[11] = S. cerevisiae deletion strains, locus YJL187C, strain SWE1, active compounds read low
[12] = S. cerevisiae deletion strains, locus YJR043C, strain POL32, active compounds read low
[13] = S. cerevisiae deletion strains, locus YJR075W, strain HOC1, active compounds read low
[14] = S. cerevisiae deletion strains, locus YLR039C, strain RIC1, active compounds read low
[15] = S. cerevisiae deletion strains, locus YLR058C, strain SHM2 (second series), active compounds read low
[16] = S. cerevisiae deletion strains, locus YLR085C, strain ARP6, active compounds read low
[17] = S. cerevisiae deletion strains, locus YLR262C, strain YPT6, active compounds read low
[18] = S. cerevisiae deletion strains, locus YML094W, strain GIM5, active compounds read low
[19] = S. cerevisiae deletion strains, locus YMR219W, strain ESC1, active compounds read low
[20] = S. cerevisiae deletion strains, locus YMR263W, strain SAP30, active compounds read low
[21] = S. cerevisiae deletion strains, locus YNL153C, strain GIM3, active compounds read low
[22] = S. cerevisiae deletion strains, locus YNL298W, strain CLA4 (second series), active compounds read low
[23] = S. cerevisiae deletion strains, locus YNL322C, strain KRE1, active compounds read low
[24] = S. cerevisiae deletion strains, locus YNR030W, strain Alg12, active compounds read low
[25] = S. cerevisiae deletion strains, locus YOL006C, strain TOP1, active compounds read low
[26] = S. cerevisiae deletion strains, locus YPL055C, strain LGE1, active compounds read low
[27] = S. cerevisiae deletion strains, locus YPL241C, strain CIN2, active compounds read low
[28] = S. cerevisiae deletion strains, locus YPR135W, strain CTF4, active compounds read low
[29] = S. cerevisiae deletion strains, locus YKL190W, strain CNB1, active compounds read low
[30] = S. cerevisiae deletion strains, locus YMR307W, strain GAS1, active compounds read low
[31] = S. cerevisiae deletion strains, locus YAL040C, strain CLN3, active compounds read low
[32] = S. cerevisiae deletion strains, locus YCL061C, strain MRC1 (second series), active compounds read low
[33] = S. cerevisiae deletion strains, locus YDR363W, strain ESC2, active compounds read low
[34] = S. cerevisiae deletion strains, locus YER002W, strain NOP16, active compounds read low
[35] = S. cerevisiae deletion strains, locus YNL175C, strain NOP13, active compounds read low
[36] = S. cerevisiae deletion strains, locus YNL197C, strain WHI3, active compounds read low
[37] = S. cerevisiae deletion strains, locus YNL224C, strain SQS1, active compounds read low
[38] = S. cerevisiae deletion strains, locus YOR083W, strain WHI5 (second series), active compounds read low

Measured: normalized growth

COc1ccccc1NC(=O)NCCSCc1ccccc1Cl
inactive: [1] 0.979 | [2] 0.981 | [3] 1.03 | [4] 0.978 | [5] 0.968 | [6] 0.983 | [7] 0.993 | [8] 0.984 | [9] 0.877 | [10] 0.976 | [11] 1.01 | [12] 1.01 | [13] 1.01 | [14] 0.887 | [15] 1 | [16] 1.07 | [17] 0.931 | [18] 0.963 | [19] 0.988 | [20] 1.01 | [21] 1.01 | [22] 0.974 | [23] 0.985 | [24] 0.971 | [25] 0.954 | [26] 0.927 | [27] 1.04 | [28] 0.88 | S. cerevisiae strains, strain wild type, active compounds read low 0.978

CSc1nsc(SC)c1C(=O)NC(=O)Nc1ccc(F)cc1F
inactive: [1] 1.01 | [2] 1.01 | [3] 1.04 | [5] 1.04 | [6] 1.01 | [7] 1.01 | [8] 1.02 | [9] 1.1 | [10] 1.02 | [12] 1.01 | [13] 1.01 | [29] 1.02 | [14] 1.03 | [15] 1 | [16] 1.02 | [17] 1 | [18] 1.08 | [19] 1 | [20] 0.993 | [21] 1.01 | [22] 1.04 | [23] 1.02 | [24] 1.03 | [26] 1.08 | [27] 1.07 | [28] 1.07

Cc1cc(C)c(CSCCNC(=O)Nc2ccc(F)cc2F)c(C)c1
active: [16] 1.28 [resistant]
inactive: [1] 1.02 | [2] 1.01 | S. cerevisiae deletion strains, locus YCL061C, strain MRC1, active compounds read low 1.03 | [3] 1.03 | [4] 1.01 | [5] 0.942 | [6] 1.01 | [7] 1.03 | [8] 1.02 | [9] 1.08 | [10] 1.02 | [11] 1.03 | [12] 1.02 | [13] 1.03 | [29] 1.02 | [14] 1.05 | [15] 1.02 | [17] 1.03 | [18] 1.04 | [19] 1.01 | [20] 0.937 | [30] 1.29 | [21] 1.01 | [22] 1.03 | [23] 1.02 | [24] 1.04 | [25] 1.18 | [26] 0.908 | [27] 1.13 | [28] 1.11

CC(C)[C@@]1(NC(=O)[C@@H]2C[C@@H]3c4cccc5[nH]cc(c45)C[C@H]3N(C)C2)O[C@@]2(O)[C@@H]3CCCN3C(=O)[C@H](Cc3ccccc3)N2C1=O
inactive: [1] 0.941 | [31] 0.972 | [32] 0.974 | [33] 0.945 | [34] 0.981 | [7] 0.996 | [30] 0.985 | [35] 0.987 | [36] 1.02 | [37] 1 | [23] 0.924 | [38] 1 | [26] 0.91 | [27] 0.985

CN1CC(C(=O)NC2(C)OC3(O)C4CCCN4C(=O)C(Cc4ccccc4)N3C2=O)CC2c3cccc4[nH]cc(c34)CC21 (centres undefined)
inactive: [31] 0.995 | [32] 0.992 | [5] 0.99 | [33] 0.974 | [34] 0.988 | [20] 0.987 | [30] 0.965 | S. cerevisiae deletion strains, locus YNL128W, strain TEP1, active compounds read low 0.994 | [35] 1.01 | [36] 0.985 | [37] 1 | [38] 0.98 | [26] 0.905 | [27] 0.995
